Drawing on ChEMBL document CHEMBL4513216, “Probing the Open Global Health Chemical Diversity Library for Multistage-Active Starting Points for Next-Generation Antimalarials” (ACS Infect Dis, 2020), this text covers INHIBITION for 56 compounds.

In all, about 69,000 compounds went through this assay and about 8,600 (12%) showed an effect of 50% or more. The list comes from a sample in which strong results are over-represented; it also holds similar structures and randomly drawn compounds.

The subject of this assay is Plasmodium berghei. The assay can be described thus: Screen against P. berghei liver stage (PbLuc), transformed with Luciferase, at 10uM. In kind it is functional, HepG2. The following applies: tested at 10 uM.
`Cc1nc(CSCCC(=O)NCc2ccncc2)cs1`: the INHIBITION is given as -4.94%.

`COc1c(F)cc(-c2cccc3c2OC(CN)C3)cc1F` (stereo unspecified): the INHIBITION is listed as 27.6%.

For `Cc1cc(C(=O)N2CCc3nc(C4CCCCN4)ncc3C2)cs1` (stereo unspecified), the INHIBITION is -17.7%.

As for `Cc1nn(C)c(C)c1C1CCCN1C(=O)c1ccc(C(N)=O)s1` (stereo unspecified), the INHIBITION was 22.8%.

With `CCN1CCC2(CC1)CC(COC)N(Cc1csc(C)n1)C2` (stereo unspecified), the INHIBITION is 8.85%.

As to `CNC(=O)c1cn[nH]c1C1(C)CCCN(Cc2ccccc2OC)C1` (stereo unspecified), the INHIBITION came out at 72.5%.

As to `Cc1nc(C)n(CCNC2CCN(c3ncnc4c(C)csc34)CC2)n1`, the INHIBITION is given as -12.4%.

As to `Cc1nc(COC(=O)c2cccnc2C)no1`, the INHIBITION stood at 32%.

For the compound `CC(C)NC(=O)Nc1cccc2c1CCN(S(C)(=O)=O)C2`, the INHIBITION turned out to be 45.7%.

On to `CC(C)CNC(=O)CNC(=O)Nc1cccc(Cl)c1-n1cccn1`, for which the INHIBITION was determined as -29.2%.

Take `Cc1cc(=O)n(CC(=O)Nc2ccc(Cl)cc2)nc1C`: the INHIBITION is 25%.

For `CCOCC1CN(C(=O)c2cnoc2C)Cc2cn(CC3CC3)nc21` (stereo unspecified), the INHIBITION amounted to -50.8%.

As for `CN(CC(=O)NCC(F)(F)F)Cc1nc2c(s1)CCCC2`, the INHIBITION is reported as 46.7%.

On to `O=C(c1ccco1)N1C[C@@H]2CN(c3ccccn3)C[C@@H]2C1`, for which the INHIBITION is recorded as 5.04%.

With `Nc1cc(C(=O)N2C[C@@H]3CC[C@H]2CN(Cc2cccnc2)C3)ccn1`, the INHIBITION is listed as 4.64%.

On to `O=C(NCC1(COc2cnccn2)C[C@@H](O)[C@@H](O)C1)C1CCCC1` (stereo partly specified), for which the INHIBITION is given as -15.7%.

With `CC(C)N(C)C(=O)C1=NOC2(CCN(C(=O)c3ccncc3)C2)C1` (stereo unspecified), the INHIBITION is listed as 3.47%.

For `CCOc1ccc(Cl)c(C(=O)NCCC(=O)Nc2ccncc2)n1`, the INHIBITION turned out to be -0.44%.

Consider `Cc1nc(NCc2ccccn2)c2c(n1)c(C)nn2C`, for which the INHIBITION is given as 57.4%.

Turning to `CS(=O)(=O)NCc1nnc2n1CCN(Cc1cccs1)C2`, the INHIBITION amounted to 34.7%.

`CC(C)c1noc(CCCC(=O)NC(C)c2ccccn2)n1` (stereo unspecified): the INHIBITION is -30.6%.

`Cn1ccc(C(=O)NCc2cccc(NC(=O)C3CCC3)c2)cc1=O`: the INHIBITION turned out to be 61.1%.

For the compound `O=C(CCCc1nnc(-c2ccccc2)o1)N1CCC1`, the INHIBITION turned out to be 28.8%.

As for `Cc1cc(N2CCC(N(C)C(=O)c3ccccc3F)CC2)nc(C)n1`, the INHIBITION is 56.1%.

Consider `C[C@]1(O)CCN(Cc2c[nH]cn2)C[C@@H]1Oc1cccc(F)c1`, for which the INHIBITION was determined as 32.3%.

On to `O=C(c1cc(C2CC2)nc2onc(-c3ccccc3)c12)N1CC(O)C1`, for which the INHIBITION is reported as 44.3%.

With `CCN1CCCCC1C(=O)Nc1cccc(-c2nnc[nH]2)c1` (stereo unspecified), the INHIBITION is reported as 19.7%.

`CC(C)CN1C[C@H]2CCN(Cc3cccnc3)CC[C@H]2S1(=O)=O`: the INHIBITION turned out to be 42.1%.

In the case of `O=C(c1ccccn1)N1CCc2c(nc(-c3ccncc3)[nH]c2=O)C1`, the INHIBITION turned out to be -12.1%.

Regarding `Cc1ccnc(CC(C)N(C)c2cc(C3CCNCC3)nc(C)n2)c1` (stereo unspecified), the INHIBITION worked out at 36.9%.

For the compound `Cc1cc(-c2nccs2)nc(C2CCN(Cc3ccncc3)CC2)n1`, the INHIBITION is on record as 26.7%.

For the compound `CC(C)C(C)NC(=O)Nc1ccc(CS(=O)(=O)C(C)C)cc1` (stereo unspecified), the INHIBITION is on record as -4.68%.

For the compound `Cc1cc(C)n(CCCNC(=O)C2CCCO2)n1` (stereo unspecified), the INHIBITION is 6.09%.

Regarding `CC1(C)CC(=O)c2cnc3nc(N4CCOCC4)nc(O)c3c2C1`, the INHIBITION was -42.5%.

Take `O=C(NCC1OCCc2cn(CC3CCOCC3)nc21)c1ccsc1` (stereo unspecified): the INHIBITION is on record as 49.3%.

With `COc1cccc(CN(C)C(=O)CN2CCN(CCO)CC2)c1`, the INHIBITION is listed as 13.7%.

`CCCN(CC)C(=O)c1cc(Cn2c(C)nc3ccccc32)[nH]n1`: the INHIBITION was 75.7%.

With `CCN(C)C(=O)c1cccc(S(=O)(=O)NCCc2csc(N)n2)c1`, the INHIBITION came out at 48%.

On to `CC(C)C(=O)NCCNC(=O)CCOc1cccc(F)c1`, for which the INHIBITION was 48.45%.

Take `CC(C)c1cccc(NC(=O)Cn2c(=O)n(C)c(=O)c3sccc32)c1`: the INHIBITION is recorded as 74.7%.

With `Cc1nc(CN2CCCC(NCc3cnn(C)c3)C2)no1` (stereo unspecified), the INHIBITION is listed as -10.6%.

As for `Cc1nc(CCN)cc(N2CCOc3ccc(Cl)cc3C2)n1`, the INHIBITION amounted to -43.5%.

Regarding `Cc1ncc2c(n1)CN(CCCc1ccccc1)CC2`, the INHIBITION worked out at -21.8%.

Regarding `Clc1ccccc1C1CN(CCc2ccncc2)CCO1` (stereo unspecified), the INHIBITION was 29.1%.

For `COc1ccc(CC2CN(Cc3cncn3C)CCO2)cc1` (stereo unspecified), the INHIBITION worked out at 47.1%.

On to `COC(=O)CSCc1noc(-c2ccc(Cl)cc2)n1`, for which the INHIBITION was 46.6%.

In the case of `Cc1noc(C)c1C(=O)N1CCC2(CCc3ccccc3C(=O)N2)C1` (stereo unspecified), the INHIBITION was 9.925%.

`Cc1nccn1CCCN1CCC2(CCC(=O)N(CC3CC3)C2)CC1`: the INHIBITION worked out at 34.5%.

On to `CO[C@H]1CCN(S(=O)(=O)c2cccs2)[C@H]1Cc1ccncc1`, for which the INHIBITION is recorded as 7.77%.

As for `Cc1nc2c(c(NCCc3nccs3)n1)CCN(CC1CC1)CC2`, the INHIBITION worked out at 64.1%.

On to `c1cncc(CN2CCC(c3csc4nccn34)CC2)c1`, for which the INHIBITION was 3.295%.

Consider `Clc1ccc(C2(CNC3=NCCN3)CCCCC2)cc1`, for which the INHIBITION was 74%.

As for `CCN(CC)S(=O)(=O)N1CCCC1CC(=O)c1cccs1` (stereo unspecified), the INHIBITION stood at -2.74%.

For the compound `CC1CCN(C(=O)c2cc(NC(=O)c3ccccc3)n(C)n2)CC1`, the INHIBITION stood at 26.4%.

As to `CCc1nc(C2CCCN2CCCS(N)(=O)=O)no1` (stereo unspecified), the INHIBITION was 31.9%.

Regarding `OC(CN1CCC(c2ccn[nH]2)CC1)c1cc(F)ccc1F` (stereo unspecified), the INHIBITION was -4.94%.
